Compound activity from PubChem BioAssay.
Mito fusion act: qHTS Assay for Small Molecule Inhibitors of Mitochondrial Division or Activators of Mitochondrial Fusion; S. cerevisiae fusion-defective mutant growth rescue, CellTiterGlo 48 h; Potency, µM (top dose mostly 46.1 µM), inactives show top-dose growth rescue (activation), hits mostly activators; 0.23% of 320,000 active; note: % of control where 0% means no effect; nearly all actives have a fitted effect of over 45% in size
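Compounds are tested for their ability to restore growth of mitochondrial fusion-defective yeast strains at non-permissive 37C in YPEG medium over 48 hours. Viability is quantified by luciferase luminescence.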
AT treatment: qHTS Assay for Identifying a Potential Treatment of Ataxia-Telangiectasia; F2112 A-T fibroblasts, KAP-1 phosphorylation AlphaLISA; neocarzinostatin DNA damage 30 min before lysis; Potency, µM (doses to about 57.5 µM), without a hit: at the top dose activation, hits mostly activators; 0.19% of 320,000 active; note: % of control where 0% means no effect; nearly all actives have a fitted effect of over 45% in size
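hTERT-immortalized A-T patient fibroblasts (F2112), 500 cells/well in OPTI-MEM, 1% FBS, got compounds for 60 min, then NCS for 30 min at 37C. Lysates were then assayed for phospho-KAP-1 by AlphaLISA (anti-pKAP1 donor, anti-KAP1 acceptor beads), 6 hr at 25C.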
FUS yeast rescue: qHTS for Suppressors of FUS Proteinopathy: Primary screen using FUS-linked yeast assay; S. cerevisiae FUS-expressing, growth rescue, OD600, 24 h; Potency, µM (titrated, usually from 76.6 µM), usual class: activators; 0.24% of 390,000 active;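 note: plate controls were DMSO vehicle for no effect and reference control for full effect; nearly all actives have a fitted effect of over 55% in size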
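Absorbance at 600 nm, taken 24hr after compound addition, measured rescue of FUS-yeast growth at 30C. Induction used 2% galactose with seeding at OD 0.005. Controls: CP55940 from 92uM final, DMSO only.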
TDP-43 yeast inh: qHTS of TDP-43 Inhibitors. AID 652104, 2013. Potency, µM (doses to about 46.1 µM), for the others: top-dose growth rescue (activation), usual class: activators. 1.8% of 410,000 active. TDP-43 expressing yeast growth rescue, BacTiter-Glo, 24 h; note: % of control where 0% means no effect; nearly all actives have a fitted effect of over 50% in size
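Yeast expressing TDP-43 (pregrown in raffinose, seeded at OD600=0.02 in galactose medium) exposed to compounds 24 hr at 30 deg C. Growth read by BacTiter-Glo luminescence; rescue of toxicity appears as increased signal.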
aSyn rescue: qHTS of alpha-syn Inhibitors | Yeast expressing alpha-synuclein, growth rescue, BacTiter-Glo, 24 h | Potency, µM (top dose mostly 46.1 µM), for inactives: at the highest dose growth rescue (activation), hits mostly activators | 0.14% of 370,000 active; note: % of control where 0% means no effect; nearly all actives have a fitted effect of over 65% in size
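Galactose-induced alpha-syn yeast (OD600=0.02, raffinose-pregrown) + pinned cpd, 24 hr, 30 deg C; growth by BacTiter-Glo luminescence. Growth restoration scores as activation.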
Abeta rescue: qHTS for compounds that reverse cellular toxicity of Amyloid beta (A-beta) peptide in yeast: Primary Screen; Potency, µM (series often up to 46.1 µM), usual class: activators; yeast expressing A-beta42, growth rescue, OD600, 48 h; response scale: 0% DMSO, 100% iron-clioquinol control; 0.063% of 410,000 active; note: nearly all actives have a fitted effect of over 55% in size
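Yeast growth medium received pinned compounds, then yeast cells expressing toxic A-beta were added; plates incubated at 30 C for 48 hr. Growth read as absorbance at 600 nm, normalized to DMSO and equimolar FeCl3 plus clioquinol controls.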
* hit, by the source's call; i = inactive; u = inconclusive; x = no result shown. Shown are actives, neighbours in structure and some others; about 2.4% of the full set was active somewhere. Calls come from the whole dose curve; as a rule, active = well fitted curve in the direction sought with a large enough effect; inconclusive = small, poorly fitted or top-dose-only effect, or another doubt; inactive = no such curve, though single readings can be large; an effect the other way counts as inactive or inconclusive. Potency is the fitted concentration of half-maximal effect.

SMILES	Mito fusion act	AT treatment	FUS yeast rescue	TDP-43 yeast inh	aSyn rescue	Abeta rescue
COc1ccc(CCn2c(=S)[nH]c(=O)c3cccnc32)cc1OC	x	x	x	x	-8%	x
COC(=O)CC(=O)CSc1nc2c(cc1C#N)CCC2	-4%	6%	i	-4%	1%	i
CC(=O)Nc1ccc(Nc2cc(C)nc3c(-c4ccc(Cl)cc4)cnn23)cc1	u	-1%	x	3.2µM*	0%	i
O=c1c(C(c2ccc(Cl)cc2)c2c(O)nc3n(c2=O)CCCS3)c(O)nc2n1CCCS2	4%	32µM*	i	-24%	-7%	i
CCOc1ccccc1CNCc1c(C(=O)O)n(Cc2ccc(F)cc2)c2cc(C)ccc12	x	x	i	11%	x	i
c1ccc(-c2cc3c(N4CCN(c5ncccn5)CC4)ncnc3s2)cc1	-2%	-7%	i	20%	-10%	i
O=C(O)Cc1ccc(NC(=S)Nc2cccc(Cl)c2Cl)cc1	-2%	0%	u	-9%	12%	i
COc1ccc(-c2csc(C(NC(C)=O)c3ccc(F)c(F)c3)n2)cn1 (stereo not drawn)	x	x	i	35µM*	12%	i
COc1ccc(Cl)cc1NC(=O)NCCn1c(=O)oc2ccc(C)cc21	x	x	i	25%	x	i
CCOC(=O)c1sc(N2C(=O)C(O)=C(C(=O)c3ccco3)C2c2ccco2)nc1C (stereo not drawn)	7%	-11%	28µM*	-15%	6%	i
Cc1ccc(NC(=O)COC(=O)c2ccccc2OCC(=O)Nc2ccc(Br)cc2)c(Br)c1	x	x	x	x	-2%	x
CC(=O)Nc1ccc(/C=C2\CCc3ccccc3C2=O)cc1	30%	1%	i	35µM*	0%	i
CC(=O)NC(c1cccc(F)c1)c1nc(-c2cccc(C(C)C)c2)cs1 (stereo not drawn)	x	x	u	25µM*	u	i
Cc1cccc2sc(NNC(=O)c3ccc(S(=O)(=O)N4CCCC(C)C4)cc3)nc12 (stereo not drawn)	-10%	-2%	u	5.6µM*	11%	i
Cc1ccc(C)c(N2CCN(C(=O)c3cnn(C(C)(C)C)c3C3CCN(C(=O)OC(C)(C)C)CC3)CC2)c1	x	x	i	8%	x	i
Fc1cccc(CNC2CCC23CCC(c2ccccc2)CC3)c1 (stereo not drawn)	x	x	i	x	x	x
CCC(C)NC(=O)c1cn(CCOC)c(=O)c2c1c1ccccc1n2C (stereo not drawn)	7%	8.9µM*	i	-5%	-2%	i
CCOC(=O)C(C(=O)OCC)C(c1ccccc1)N1CCN(c2ccccc2)CC1 (stereo not drawn)	x	x	i	13µM*	11%	i
Cc1ccc(S(=O)(=O)Nc2ccccc2CNc2ccc(Br)cn2)cc1	-23%	-14%	x	20µM*	0%	i
CC1(C)Cc2ccccc2-c2nnc(SCc3ccc(C#N)cc3)n21	18%	14%	i	13µM*	18%	i
CC1=NN(C(C#N)c2ccc([N+](=O)[O-])cc2)C(C)(C)C1 (stereo not drawn)	-4%	3.5µM*	i	13%	-2%	i
CCCc1ccc(S(=O)(=O)N2CCC(Oc3ccc(-n4cnnn4)cc3)CC2)cc1	x	x	i	-1%	x	i
CNC(=S)N1N=C(c2ccc(OC)cc2)CC1c1ccccc1Cl (stereo not drawn)	-6%	-31%	i	3.2µM*	-14%	i
O=C1CC2(CCN(S(=O)(=O)c3ccccc3)CC2)Oc2ccccc21	15%	6%	i	20µM*	15%	i
